Screen size: about 1,100 compounds; about 760 (69%) were called active. How the calls were made is not given here. So high a share suggests a set chosen from earlier hits. The list shows a part of the results.
Experiment: M. tuberculosis growth inhibition, HTS (AID 1259417);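 further: bacteria grown with compound for 5 days at 37 °C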
Settings: stronger effect = higher value, concentration not given here
[1] = M. tuberculosis DsRed fluorescence growth inhibition
[2] = M. tuberculosis growth inhibition

SMILES	inhibition [1]	inhibition [2] [%]
c1ccc(COc2ccccc2CNC23CC4CC(CC(C4)C2)C3)cc1	22.3% (inactive)	3.79
CC(=O)Nc1nc2ccccc2n1CCOc1ccccc1	93% (active)	92.9
CCC(C)Oc1ccc(C(=O)NC(=S)Nc2ccc3c(c2)COC3=O)cc1 (stereo not drawn)	30.7% (active)	25.2
COc1ccccc1NC(=O)CSc1nc2cc3ccccc3cc2[nH]1	-0.285% (inactive)	-21.7
COc1ccccc1-c1coc2cc(OCC(=O)OCc3ccccc3)ccc2c1=O	36.9% (active)	64.7
CC1CCc2c(sc3ncn(C(C)C(=O)OCc4ccccc4)c(=O)c23)C1 (stereo not drawn)	6.46% (inactive)	8.18
Cc1ccc([N+](=O)[O-])cc1NC(=O)CN(C(=O)c1ccccc1Cl)C1CCCCC1	75.1% (active)	49.8
O=C1c2cccc3cccc(c23)C(=O)N1CC1CCN(CC(O)COc2ccc3ccccc3c2)CC1 (stereo not drawn)	37.2% (active)	31.4
Cc1cccc(C(=O)Nc2nc3ccccc3[nH]2)c1	36.9% (active)	35.3
CCOC(=O)CSc1nc2c(c(-c3ccc(C)o3)c1C#N)CCCC2	21.7% (inactive)	28.1
CCC(C)c1ccc(OCCn2ccnc2)cc1 (stereo not drawn)	99.2% (active)	99.6
O=C(CSc1nnc(-c2cccs2)o1)OC1CCCCC1	28.2% (active)	52.1
Nc1ncnc(Sc2nc3ccccc3s2)c1[N+](=O)[O-]	100% (active)	99.4
O=C(NNc1nc2c(F)cc(F)cc2s1)c1coc2ccccc2c1=O	-0.752% (inactive)	-17.4
CCOC(=O)COc1c(Cl)cc(C=C(C#N)c2nc3ccc(OC)cc3[nH]2)cc1Cl	45.4% (active)	50.3
CCn1c2ccccc2c2cc(CN3CCC(N4CCN(c5ccccc5)CC4)CC3)ccc21	-3.76% (inactive)	-28
Cc1ccc(-c2csc(NC(=O)C[n+]3cc(-c4ccc(C)cc4)n4c3CCC4)n2)cc1	13.7% (inactive)	7.92
Cn1c(Sc2ccc([N+](=O)[O-])c3cccnc23)nnc1-c1ccccc1	12% (inactive)	20.3
O=C(Nc1nnc(-c2cc(Cl)ccc2Cl)o1)c1ccccc1F	59.5% (active)	79.5
O=C(Nc1ccc2c(c1)OCCO2)c1cccc2nc3ccccc3nc12	97.2% (active)	96.7
CC(=O)Oc1cc2c(cc1Cl)C1(CC(c3ccccc3Cl)O2)CC(C)(C)NC(=S)N1 (stereo not drawn)	-2.34% (inactive)	-4.82
CCc1ccc(/C=c2\s/c(=C/C(=O)C(C)(C)C)[nH]c2=O)cc1	99.8% (active)	99.5
CCOC(=O)C(C)Oc1ccc2c(-c3ccc(OC)cc3)cc(=O)oc2c1 (stereo not drawn)	56.3% (active)	89
CCn1c(COc2cccc3ccccc23)nnc1SCC(=O)OC1CCCCC1	42.4% (active)	80.7
c1ccc(CN2CCN(c3nc(-c4ccccc4)nc(-n4ccnc4)n3)CC2)cc1	2.46% (inactive)	-9.34
Nc1ccccc1Nc1ccccc1	98.6% (active)	98.4
CCOC(=O)CSc1nnc(-c2cccc(Br)c2)o1	67.1% (active)	85.8
CCC(=Nc1ccccc1O)C1=C(O)CC(c2ccccc2)CC1=O (stereo not drawn)	98.9% (active)	98.8
CCC(C)c1ccc(O)c(NC(=S)NC(=O)c2cccnc2)c1 (stereo not drawn)	99.4% (active)	99.7
